Results filed as inconclusive are left out. Activity calls are given as the source filed them. Calls come from the whole dose curve; as a rule, active = well fitted inhibition curve with a large enough effect; inconclusive = small, poorly fitted or top-dose-only effect; inactive = flat fitted curve, though single readings scatter.
Assays:
Assay in all cases: qHTS profiling for inhibitors of Plasmodium falciparum proliferation (AID 504749); note: nearly all actives have a fitted effect of over 60% in size
Conditions in all cases: P. falciparum in erythrocytes, SYBR Green DNA, 72 h; series mostly up to 12.8 µM
CP260 = system: CP260
Method in brief: (§1)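 In a 72 h erythrocytic culture (37 C, humidified, 5% CO2) at 2.5% hematocrit and 0.3% starting parasitemia, compounds were tested; SYBR Green I in detergent lysis buffer stained parasite DNA overnight.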

CP262 = system: CP262
Method in brief: as §1

CP265 = system: CP265
Method in brief: as §1

CP266 = system: CP266
Method in brief: as §1

CP268 = system: CP268
Method in brief: as §1

CP269 = system: CP269
Method in brief: as §1

CP286 = system: CP286
Method in brief: as §1

CP291 = system: CP291
Method in brief: as §1

CP297 = system: CP297
Method in brief: as §1

CP305 = system: CP305
Method in brief: as §1

CP315 = system: CP315
Method in brief: as §1

CP325 = system: CP325
Method in brief: as §1

CP329 = system: CP329
Method in brief: as §1

CP335 = system: CP335
Method in brief: as §1

DFO2036 = system: DFO2036
Method in brief: as §1

DIV14 = system: DIV14
Method in brief: as §1

DIV17 = system: DIV17
Method in brief: as §1

DIV30 = system: DIV30
Method in brief: as §1

Dd2 = system: Dd2
Method in brief: as §1

ECU = system: ECU
Method in brief: as §1

FAB9 = system: FAB9
Method in brief: as §1

GB4 = system: GB4
Method in brief: as §1

HB3 = system: HB3
Method in brief: as §1

ICS = system: ICS
Method in brief: as §1

JCK = system: JCK
Method in brief: as §1

N140 = system: N140
Method in brief: as §1

P93_24 = system: P93_24
Method in brief: as §1

P94_40 = system: P94_40
Method in brief: as §1

PAD = system: PAD
Method in brief: as §1

PC15 = system: PC15
Method in brief: as §1

PC26 = system: PC26
Method in brief: as §1

PC49 = system: PC49
Method in brief: as §1

SC27B = system: SC27B
Method in brief: as §1

TAB109 = system: TAB109
Method in brief: as §1

TAB113 = system: TAB113
Method in brief: as §1

TAB165 = system: TAB165
Method in brief: as §1

W2 = system: W2
Method in brief: as §1

Measured: Potency

O=C(O)[C@@H]1CCCN1
inactive: all assays above
